Laboratory results taken from PubChem BioAssay AID1578 (Sanford-Burnham Center for Chemical Genomics, 2009).
Several values for one entry are separate records, joined by “and”; a condition that tells them apart may be missing. Equal values may be shown once. In all, about 290,000 compounds went through this assay and about 3,000 (1%) were called active. No stated cut-off is given here; in the data, active means inhibition mostly above about 36% (no sharp cut-off); inactive means mostly below about 34%. What follows is part of a selection rich in actives, with near analogues and random picks from the rest. Where a structure was tested more than once in an assay, its records may differ in their call.

Assay: inhibition of NOD1-driven NF-kB reporter – cell-based, luminescence, uHTS, primary screen (AID 1578);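 further: HEK-293T reporter cells stimulated with the NOD1 agonist gamma-tri-DAP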
Conditions: NOD1-driven NF-kB luciferase reporter cells, at 4 µM, stronger effect = higher value

SMILES | inhibition
COc1ccc2nc(N3C(=O)CNC3=S)sc2c1 | -9.5% (inactive)
COc1cccc(CC(=O)n2nc(N)c3cc4ccc(OC)cc4nc32)c1 | 3.9% (inactive)
c1ccc(CNc2ncnc3sccc23)cc1 | 31.8% (inactive)
Cc1ccc(CCNS(=O)(=O)c2ccc3c(c2)NC(=O)CCS3)cc1 | -8.7% (inactive)
c1ccc(C2=NNC(=NC3CC3)SC2)cc1 | 59.6% (inactive)
C=CCOc1c(CNC2CCCC2)cc(Cl)cc1OC | -19.3% (inactive)
CC(C)(C)C1=C(C#N)C(c2cccnc2)C(C#N)=C(N)O1 (configuration not stated) | 19.8% (inactive)
O=C(c1nc2ccc(Cl)cn2c1CN1CCC[C@H]1CO)N1CCCCCCC1 | -22% (inactive)
CS(=O)(=O)N(Cc1ccc(Cl)cc1)c1ccc(C(=O)NCCC2=CCCCC2)cc1 | 9.1% (inactive)
CCOCc1c(C(=O)NC2=Nc3ccccc3NC(CC)=C2C(=O)OCC)oc2ccccc12 | 4.5% (inactive)
Cn1c(O)c(C=Nc2ccc(N3CCOCC3)cc2)c(=O)n(C)c1=S | -14.6% (inactive)
COc1ccc(NC(=O)C2=CC(c3ccco3)=NS(=O)(=O)N2C)cc1OC | -21.6% (inactive)
O=C(Cc1ccc(-n2c(=O)c3ccccc3n(Cc3cccc([N+](=O)[O-])c3)c2=O)cc1)NCC1CCCO1 (configuration not stated) | 5.4% (inactive)
CNC(=O)CCc1[nH]c2ccccc2c1Sc1ccccc1 | 2.6% (inactive)
CCN(Cc1ccccc1)S(=O)(=O)c1ccc(OC)cc1 | 14.2% (inactive)
COc1ccc2cc(C#N)c(N3CCOCC3)nc2c1 | 2.7% (inactive)
O=C(CC1Sc2ccccc2NC1=O)OC(C(=O)NCCc1ccccc1)c1cccnc1 (configuration not stated) | 3.7% (inactive)
CCOc1cc(/C=N\Nc2ncc(F)c(N3CCOCC3)n2)ccc1Oc1nc(Cl)ncc1F | 19.9% (inactive)
C/C(=N\NC(=O)c1c[nH]c2ccccc12)c1ccccn1 | -30.8% (inactive)
C=C(C)COc1ccc(-c2[nH]ncc2-c2ccc(Br)cc2)c(O)c1 | -22.6% (inactive)
COc1ccc(/C=C2\SC(=O)N(CCc3nnc(N)s3)C2=O)cc1 | 1.5% (inactive)
CCN(CC)CCn1c(=N)n(CC(O)c2ccco2)c2ccccc21 (configuration not stated) | 62% (active)
Cc1ccc(CSC2=NCCN2C(=O)C(C)Oc2ccccc2)cc1 (configuration not stated) | -38.3% (inactive)
COC(=O)c1cc(CSc2ncnc3sccc23)oc1C | -1.8% (inactive)
Cc1cc2oc(=O)cc(Cn3ccnc3)c2cc1Cl | 0.9% (inactive)

SMILES | inhibition
CC(C)N1C(=O)/C(=C\c2nc3ccccc3c(=O)[nH]2)c2ccccc21 | 105% (active)
O=C(Nc1cccc(NC(=O)c2cccs2)c1)c1ccc(Br)o1 | -17.2% (inactive)
Cc1ccc(Sc2ccc(/C=N/O)cc2[N+](=O)[O-])cc1 | 54.4% (active)
Cc1nc(N2CCN(c3ccccn3)CC2)c2c(C)c(C(=O)Nc3ccc(F)cc3F)sc2n1 | 12.3% (inactive)
Cc1cc(C)nc(NC(=O)c2ccc(C)o2)n1 | -48.4% (inactive)
C/C(N)=C(/C#N)C(=O)COC(=O)c1cccc(O)c1 | -29.6% (inactive)
CC(=O)N1[C@H](Cc2ccccc2)C=C[C@]1(C)C(=O)NCc1ccc(C)o1 | 99.7% (active)
C=CCOc1ccccc1CNCc1ccc(F)cc1 | -24% (inactive)
COc1ccc2c(c1OC)C(=O)N(c1ncn[nH]1)C2 | -15.4% (inactive)
COc1ccc(NC(=O)c2cc([N+](=O)[O-])ccc2N2CCCCC2)cc1 | -27.2% (inactive)
COc1ccc(CNS(=O)(=O)c2ccccc2Br)cc1 | 3.1% (inactive)
CN(C(=O)Nc1ccccc1)C1CCCc2ccccc21 (configuration not stated) | -3.4% (inactive)
Cc1ccccc1NC(=O)C1CCC(=O)N1 (configuration not stated) | 96.7% (active)
Cc1ccc(S(=O)(=O)N2CCN(C(=O)CSc3nnc(-c4ccco4)o3)CC2)cc1 | -19% (inactive)
CC1=NN(c2nc(-c3ccccc3)cs2)C(=O)C1 | 3.7% (inactive)
Cc1ccc(C(=O)NNC(=S)NC(=O)c2ccc(Cl)cc2)cc1 | 31.1% (inactive)
COc1ccc(CNCCC(c2ccc(OC(C)C)cc2)c2ccccc2OC)cc1OC (configuration not stated) | -0.9% (inactive)
CC1CCN(c2ccc(-c3cccs3)nn2)CC1 | 31.4% (active)
CCCC(=O)C1=C(O)C(C(=O)OC)C(C)(C)CC1=Nc1ccccc1 (configuration not stated) | -9.6% (inactive)
CCOc1ccc(NC(=O)NC(C)CC)cc1 (configuration not stated) | 31.5% (active)
Oc1ccc(Nc2nc(-c3ccc(O)cc3)cs2)cc1 | -23.2% (inactive)
COc1cccc(OC)c1-c1nn(-c2ncc(C(F)(F)F)cc2Cl)c(=O)o1 | -7.3% (inactive)
Cc1ccccc1CN1CCC(n2nccc2NC(=O)c2cccnc2)CC1 | -23.7% (inactive)
CCOc1ccc(NS(=O)(=O)c2ccc(C(=O)N(CC)CC(=O)NCc3cccs3)cc2)cc1 | -1.7% (inactive)
CCCCn1c(NC(=O)c2ccccc2Cl)c(C#N)c2nc3ccccc3nc21 | 20% (inactive)

SMILES | inhibition
COc1ccc2nc(N3CCCCC3)c(C#N)cc2c1 | -123% (inactive)
Cc1nc([N+](=O)[O-])cn1CC(O)c1ccc(-c2ccccc2)cc1 (configuration not stated) | -8.6% (inactive)
CC(=O)Nc1c(C)cc(S(C)(=O)=O)cc1C | -12.2% (inactive)
CN(C)c1ccc(/C=C/c2cccc[n+]2[O-])cc1 | 2.7% (inactive)
CC(=O)c1cccc(NC(=O)C2C(c3ccccc3)C2(Cl)Cl)c1 (configuration not stated) | -15.1% (inactive)
C=C(C)c1cccc(C(C)(C)NC(=O)Nc2cc(C)ccc2OC)c1 | -33% (inactive)
COc1ccc(/C=C2\SC(=S)NC2=O)cc1OS(=O)(=O)c1ccc(NC(C)=O)cc1 | 2.1% (inactive)
O=C(CCl)Nc1ccc(-c2ccccc2)cc1 | 78.6% (active)
Cc1ccc(NS(=O)(=O)c2c(C)[nH]c(C)c2C(=O)N2CCCCC2)cc1F | -24.4% (inactive)
CC(=O)Nc1ccc(NC(=O)CSc2nc(N)c(NC(=O)c3ccco3)c(=O)[nH]2)cc1 | -35.9% (inactive)
CCOC(=O)c1[nH]ncc1CN1CCN(Cc2ccccc2)C(CCO)C1 (configuration not stated) | -20.2% (inactive)
CC1=CC(=O)C(C(C)C)=C/C1=N/OS(=O)(=O)c1ccccc1 | -5.3% (inactive)
Cc1ccccc1-c1nc(CN2CCCC2c2ccc(F)cc2)c(C)o1 (configuration not stated) | -29.5% (inactive)
O=S(=O)(Nc1ccc2cn[nH]c2c1)c1ccc(Cl)cc1 | -12.5% (inactive)
O=C(CN1C(=O)NC2(CCCCC2)C1=O)N1CCN(S(=O)(=O)c2ccccc2)CC1 | -35.1% (inactive)
O=C(O)c1cc(-c2ccco2)nc2ccc(Br)cc12 | 75.3% (active) and -18.2% (inactive)
CCCCCn1c2c(c(=N)c3ccccc31)CCC2 | -13.6% (inactive)
NS(=O)(=O)c1ccc(CNC(=O)c2cccnc2Cl)cc1 | -10.3% (inactive)
CC(C)(C)c1ccc(C(=O)N2CCCN(c3ccc([N+](=O)[O-])cn3)CC2)cc1 | -3.4% (inactive)
COc1ccc(C(=O)N2CCC(C(=O)Nc3ccc4c(c3)OCCO4)CC2)cc1 | -5.6% (inactive)
CCOc1ccc(NC(=O)CCNC(=O)Cn2ccc3ccccc3c2=O)cc1 | -20.7% (inactive)
O=C(NCC1CC1)NC(=O)c1c(F)cccc1Cl | -15.8% (inactive)
Cc1sc2ncnc(N3CCC(C(=O)NNC(=O)c4ccccc4Cl)CC3)c2c1C | 5.2% (inactive)
CC(=O)NC1=C(NC2CCS(=O)(=O)C2)C(=O)c2ccccc2C1=O (configuration not stated) | -32.3% (inactive)
O=C(CN1CC[n+]2c(-c3cccs3)csc21)c1ccc(-c2ccccc2)cc1 | 56.9% (active)

SMILES | inhibition
CCOc1ccc(-c2nnc(NC(=O)Cc3ccc(OC)cc3)o2)cc1 | -18.3% (inactive)
CC1CN(c2nc3c(c(=O)n(C)c(=O)n3C)n2Cc2c(F)cccc2Cl)CC(C)O1 (configuration not stated) | -14.7% (inactive)
COc1ccc(C(=O)N/C(=C/c2cccs2)c2nc3ccccc3[nH]2)cc1OC | -5.7% (inactive)
c1ccc(-c2nnnc3ccccc23)cc1 | -26.7% (inactive)
COC(=O)C1C(=O)c2c(C)noc2CC1(C)C (configuration not stated) | 64.3% (active)
COCCNC(=O)Cn1c(=O)n(C)c2ccccc21 | -14% (inactive)
CCc1nc(Nc2ccc(N3CCN(C(C)=O)CC3)cc2)c2oc3ccccc3c2n1 | 7.6% (inactive)
CC1=NN(c2cccc(C(=O)O)c2)C(=O)/C1=C\C=C\c1ccco1 | -11.6% (inactive)
Cc1nc(C)c(-c2csc(Nc3ccc(N)cc3)n2)s1 | 16.7% (inactive)
Cc1ccc(Nc2nc(N)nc(CSC(=S)N3CCOCC3)n2)c(C)c1 | -10% (inactive)
O=S(=O)(NC1CCCC1)c1cccc(-c2nnc(-c3ccccc3)o2)c1 | -5.3% (inactive)
O=C(N/N=C/c1ccc([N+](=O)[O-])cc1)c1cccc(N2CCCC2=O)c1 | -9.3% (inactive)
O=C1c2cccnc2C(=O)N1c1cccc(-c2nc3ccccc3o2)c1 | -23.4% (inactive)
CC(=O)Nc1nc(-c2ccc3c(c2)OCO3)cs1 | 1.1% (inactive)
CN(C)C1(CN=Cc2cc(Cl)cc([N+](=O)[O-])c2O)CCCCC1 | -19% (inactive)
O=C(Nc1nc2ccc(F)cc2s1)c1cccs1 | -59.7% (inactive)
CN(C)S(=O)(=O)c1cccc(C(=O)Nc2ccccc2)c1 | -30.7% (inactive)
CCOC(=O)C1(Cc2ccccc2C)CCCN(C(=O)c2ccnn2C)C1 (configuration not stated) | -17.1% (inactive)
O=C(c1ccc(Cl)cc1)N1CCCCC(Sc2nnc(-c3ccc4c(c3)OCO4)o2)C1=O (configuration not stated) | 57.8% (active)
O=C(CSCc1ccc(Cl)cc1)Nc1ccc(O)cc1C(=O)O | -25.7% (inactive)
Brc1ccc(OCc2cn3ccccc3n2)cc1 | -41.6% (inactive)
CCCCCCCCNc1ncnc2ccccc12 | 54.9% (inactive)
